Experimental data from PubChem BioAssay (Tox21).
Inconclusive results are not listed. Where a call stands in place of a potency, no number is given. Activity calls are given as the source filed them. Calls come from the whole dose curve; as a rule, active = well fitted cell-killing curve with a large enough effect in the repeat runs; inconclusive = weak or mixed curves, or effect the other way; inactive = no such curve, though single readings can be large or run the other way.

assay: qHTS assay to identify small molecule antagonists of the glucocorticoid receptor (GR) signaling pathway - cell viability counter screen (AID 720693); conditions: GR-bla HeLa viability, CellTiter-Glo luminescence, 18 h, with 5 nM dexamethasone present; series mostly up to 58.5 µM; note: nearly all actives have a fitted effect of over 55% in size

Compound | Potency
Cc1cc(C)c(S(=O)(=O)O)cc1N=Nc1cc(S(=O)(=O)O)c2ccccc2c1O | inactive
CC(C)=CCCC(C)CC=O (centres undefined) | inactive
CCOC(=O)C1=C(C)NC(C)=C(C(=O)OC)C1c1cccc([N+](=O)[O-])c1 (centres undefined) | inactive
NC[C@H]1O[C@H](O[C@H]2[C@H](O)[C@@H](O[C@H]3O[C@H](CO)[C@@H](O)[C@H](N)[C@H]3O)[C@H](N)C[C@@H]2N)[C@H](O)[C@@H](O)[C@@H]1O | inactive
CCCCCCCC/C=C\CCCCCCCC(N)=O | inactive
CCOC(=S)SSC(=S)OCC | inactive
CCOc1cc(OCC)c(C(=O)CCC(=O)O)cc1OCC | inactive
Oc1ccc2c(c1)OCO2 | inactive
CCCCCc1ccc(N)cc1 | inactive
CC(=O)NCCCS(=O)(=O)O | inactive
O=C(c1ccc(O)cc1)c1ccc(O)cc1 | inactive
COc1ccc2[nH]c(S(=O)Cc3ncc(C)c(OC)c3C)nc2n1 (centres undefined) | inactive
N#CCc1cccc(C(F)(F)F)c1 | inactive
O=CNc1ccccc1 | inactive
CC(=O)c1c(C)c([N+](=O)[O-])c(C(C)(C)C)c([N+](=O)[O-])c1C | inactive
CC(=O)Nc1ccc(/C=N/NC(N)=S)cc1 | inactive
N=C(N=C(N)N)N1CCOCC1 | inactive
CN(C)CCCNCCCN | inactive
CCN(CC)CCNC(C(=O)OCCC(C)C)c1ccccc1 (centres undefined) | inactive
CCC(C)N(C)C(=O)c1cc2ccccc2c(-c2ccccc2Cl)n1 (centres undefined) | inactive

Compound | Potency
O=S1(=O)c2cccc3cccc(c23)N1CCCN1CCN(c2ccc(F)cc2)CC1 | inactive
CC(C)c1cccc(C(C)C)c1NC(=O)NS(=O)(=O)c1cc(C(C)(C)O)co1 | inactive
CCOc1ccc2[nH]cc(C(=O)NCc3ccccc3)c(=O)c2n1 | inactive
CCCCOC(=O)c1ccccc1C(=O)OCC(CC)CCCC (centres undefined) | inactive
O=C(Cl)c1ccc([N+](=O)[O-])cc1 | inactive
CNCC[C@@H](Oc1ccccc1C)c1ccccc1 | inactive
c1ccc(CNCc2ccccc2)cc1 | inactive
Cc1ccc(O)c([C@H](CCN(C(C)C)C(C)C)c2ccccc2)c1 | inactive
CCN(CC)CCc1nc(-c2ccccc2)no1 | inactive
CC1CCc2cc(F)cc3c(=O)c(C(=O)O)cn1c23 (centres undefined) | inactive
CNS(=O)(=O)Cc1ccc2[nH]cc(CCN(C)C)c2c1 | inactive
CCCCOC(O)CC (centres undefined) | inactive
CC[C@H](C)[C@H](N)C(=O)O | inactive
Nc1nc(CC(=O)O)cs1 | inactive
CCN1CCC[C@H]1CNC(=O)c1c(OC)ccc(Br)c1OC | inactive
O=C(NN1CCCC1)NS(=O)(=O)c1ccc(Cl)cc1 | inactive
CC1=CCC(C(C)C)C=C1 (centres undefined) | inactive
Cc1cc(NC(=O)C(=O)O)cc(C)c1Oc1ccc(O)c2c1CCC2 | inactive
CN1CCC(OC(c2ccccc2)c2ccccc2)CC1 | inactive
